Cruzain noTriton – cruzain (T. cruzi) inhibition without detergent; hit rate 2.3% among 200,000; P25779; purified cruzain, Z-FR-AMC fluorescence, no detergent; Potency, µM, hits mostly inhibitors; also: nearly all actives have a fitted effect of over 40% in size
Target sequence (P25779 123-467 limits assumed): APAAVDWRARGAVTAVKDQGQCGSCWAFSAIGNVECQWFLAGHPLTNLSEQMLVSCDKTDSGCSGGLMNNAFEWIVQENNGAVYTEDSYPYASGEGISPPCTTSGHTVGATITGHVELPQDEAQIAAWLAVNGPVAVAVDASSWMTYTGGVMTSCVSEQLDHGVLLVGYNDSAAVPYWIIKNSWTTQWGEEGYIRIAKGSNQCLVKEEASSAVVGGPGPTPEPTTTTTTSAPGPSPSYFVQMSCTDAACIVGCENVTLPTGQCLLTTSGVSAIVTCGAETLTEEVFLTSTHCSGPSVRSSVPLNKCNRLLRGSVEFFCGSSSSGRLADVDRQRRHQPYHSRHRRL
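Purified cruzain at 1.5 nM, pre-incubated 15 min with compound at room temperature in 100 mM sodium acetate pH 5.5, 5 mM DTT, 0.00005% Triton X-100. Reaction started with 2 uM Z-FR-AMC; AMC fluorescence increase over 60 s gives rate.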
Cruzain Triton – blocks cruzain activity in presence of Triton detergent | P25779 | purified cruzain, Z-FR-AMC fluorescence, 0.01% Triton | Potency, µM, most hits filed as inhibitors | hit rate 0.43% among 200,000 | AID 1478; also: nearly all actives have a fitted effect of over 40% in size
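Steps: dispense cruzain (1.5 nM final) in acetate buffer pH 5.5 with DTT and 0.01% Triton X-100; pin-transfer compounds; incubate 15 min RT; add Z-FR-AMC (2 uM final); read fluorescence every 30 s, using the 60 s intensity change.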
Numbers stand for hits. In the library only some 2.5% were active in any assay of this set; here they are far more common. Calls follow the shape of the dose curve; as a rule, active = well fitted curve in the direction sought with a large enough effect; inconclusive = small, poorly fitted or top-dose-only effect, or another doubt; inactive = no such curve, though single readings can be large; an effect the other way counts as inactive or inconclusive.

Results for Cc1cc2nc([C@H](C)C(=O)c3ccc(Cl)cc3)c(=O)[nH]c2cc1C ?
Cruzain noTriton: inactive; Cruzain Triton: inactive

Results for Cc1cccc(Nc2nc(N)c([N+](=O)[O-])c(N3CCC(C)CC3)n2)c1 ?
Cruzain noTriton: inactive; Cruzain Triton: inactive

What do the screens show for `CCn1c(=N)c(C(=O)NC)cc2c(=O)n3cccc(C)c3nc21`?
Cruzain noTriton: inconclusive; Cruzain Triton: 14.1µM

Results for Cc1oc(/N=C/c2c(O)ccc3ccccc23)c(C#N)c1C ?
Cruzain noTriton: 12.6µM; Cruzain Triton: inactive

Results for Cc1cc2oc(=O)cc(CN3CCN(C/C=C/c4ccccc4)CC3)c2cc1O ?
Cruzain noTriton: inactive; Cruzain Triton: inactive

How did Cc1[nH]nc(-c2ccc(OCc3cnn(-c4ccccc4)c3)cc2O)c1Oc1ccc(F)cc1 do in these assays?
Cruzain noTriton: inconclusive; Cruzain Triton: inactive

Results for Cc1cccc(N2C(=O)c3cccc4c(N5CCCCC5)c([N+](=O)[O-])cc(c34)C2=O)c1C ?
Cruzain noTriton: inconclusive; Cruzain Triton: inactive

What do the screens show for `CCOc1cccc(C2c3[nH]c4ccccc4c3CCN2C(=O)Cc2cccc(OCC)c2OCC)c1` (stereo unspecified)?
Cruzain noTriton: inactive; Cruzain Triton: inactive

How did CN1CCN(c2ncc3ncc(=O)n(CCc4ccccc4)c3n2)CC1 do in these assays?
Cruzain noTriton: inactive; Cruzain Triton: inactive

What do the screens show for `COc1ccccc1CNC(=O)c1cc2c(s1)-c1ccccc1OC2`?
Cruzain noTriton: inactive; Cruzain Triton: inactive

What do the screens show for `Cc1ccccc1C(=O)NCc1nc2cccnc2n1Cc1ccccc1`?
Cruzain noTriton: inactive; Cruzain Triton: inactive

How did Cc1ccc2nc3nc(NCC4CCCO4)c(C(=O)NC4CCCC4)cc3c(=O)n2c1 (stereo unspecified) do in these assays?
Cruzain noTriton: inactive; Cruzain Triton: inactive

What do the screens show for `Cn1c(SCC(=O)Nc2sc3c(c2C#N)CCC3)nnc1C1COc2ccccc2O1` (stereo unspecified)?
Cruzain noTriton: inactive; Cruzain Triton: inactive

What do the screens show for `O=C(Nc1cccc(S(=O)(=O)Nc2ccccc2Cl)c1)c1ccc(N2CCCC2)c([N+](=O)[O-])c1`?
Cruzain noTriton: 10µM; Cruzain Triton: inactive

How did COc1ccccc1/C=N/NC(=O)C1=NNC(c2ccccc2)(c2ccccc2)C1 do in these assays?
Cruzain noTriton: 16µM; Cruzain Triton: inactive

What do the screens show for `Cc1cc(NS(=O)(=O)c2ccc(NC(=O)Cc3cccs3)cc2)no1`?
Cruzain noTriton: inactive; Cruzain Triton: inactive

Results for CCOC(=O)N1CCN(Cc2nc3cc(NC(=O)c4ccccc4Cl)ccc3n2C(C)C)CC1 ?
Cruzain noTriton: inactive; Cruzain Triton: inactive

Results for O=C(Nc1cccc(C(F)(F)F)c1)c1ccc2snnc2c1 ?
Cruzain noTriton: inactive; Cruzain Triton: inactive

How did CCCCc1nc(N)c(C#N)c(-c2ccco2)c1CCC do in these assays?
Cruzain noTriton: 20µM; Cruzain Triton: 25µM

How did Cc1nc(-c2ccc(F)cc2)sc1CCNC(=O)c1ccco1 do in these assays?
Cruzain noTriton: inactive; Cruzain Triton: inactive

What do the screens show for `COc1cc2c(cc1NC(=O)c1ccncc1)oc1ccccc12`?
Cruzain noTriton: inconclusive; Cruzain Triton: inactive

What do the screens show for `Cc1cc(C)c(NC(=O)C(C)Sc2nc3ccc(N4C(=O)c5ccccc5C4=O)cc3s2)c(C)c1` (stereo unspecified)?
Cruzain noTriton: 6.31µM; Cruzain Triton: inactive

How did O[C@@H](COc1cccc2ccccc12)CN1CCOCC1 do in these assays?
Cruzain noTriton: inactive; Cruzain Triton: inactive

How did COc1cc(/C=C/C(=O)Nc2ccc(N3CCCCC3)c(S(=O)(=O)Nc3ccccc3Cl)c2)cc(OC)c1OC do in these assays?
Cruzain noTriton: inactive; Cruzain Triton: inactive

Results for CC1=C(c2ccc(C)c(C)c2)S(=O)(=O)N=C1N1CCC(C(=O)N2CCC(C)CC2)CC1 ?
Cruzain noTriton: inactive; Cruzain Triton: inactive

How did Cc1ccc(C(=O)NCCc2nc3ccccc3[nH]2)cc1[N+](=O)[O-] do in these assays?
Cruzain noTriton: inactive; Cruzain Triton: 4.47µM

Results for O=C(Nc1cccc(S(=O)(=O)Nc2ccccc2Cl)c1)c1ccc(Cl)nc1 ?
Cruzain noTriton: inactive; Cruzain Triton: inactive

How did CC1CC(C)CN(c2ccc(C(=O)OCC(=O)NC3CCCc4ccccc43)cc2[N+](=O)[O-])C1 (stereo unspecified) do in these assays?
Cruzain noTriton: inconclusive; Cruzain Triton: inactive

What do the screens show for `Cc1ccccc1OCc1nnc(SCC(=O)Nc2ccc3c(c2)oc2ccccc23)n1C`?
Cruzain noTriton: 20µM; Cruzain Triton: inactive

How did O=C(N/N=C1/C(=O)c2cccc3cccc1c23)c1ccc(Cl)cc1 do in these assays?
Cruzain noTriton: inactive; Cruzain Triton: 10µM

What do the screens show for `Cc1cc(=O)oc2c(CN(C)Cc3ccccc3)c(O)ccc12`?
Cruzain noTriton: inconclusive; Cruzain Triton: 20µM

What do the screens show for `COc1ccc(S(=O)(=O)N2CCCCC2)cc1NS(=O)(=O)c1cc(Cl)ccc1Cl`?
Cruzain noTriton: 20µM; Cruzain Triton: inactive

Results for O=C(CCCn1c(=O)c2cccn2c2ccccc21)Nc1cc(C(F)(F)F)ccc1Cl ?
Cruzain noTriton: inactive; Cruzain Triton: inactive

Results for C=CCNC(=O)c1cc2c(=O)n3cc(C)ccc3nc2nc1NCC1CCCO1 (stereo unspecified) ?
Cruzain noTriton: inconclusive; Cruzain Triton: 22.4µM

Results for COc1ccc(-n2c(C)cc(-c3csc(NC(=O)c4ccc(S(=O)(=O)N(C)C)cc4)n3)c2C)cc1 ?
Cruzain noTriton: 10µM; Cruzain Triton: inactive

How did COc1cc(OC)c(OC)cc1/C=C/C(=O)c1ccc(NS(=O)(=O)c2ccc(C)cc2)cc1 do in these assays?
Cruzain noTriton: 20µM; Cruzain Triton: inactive

How did COc1cccc(Cn2c(CNC(=O)CCc3ccccc3)nc3cccnc32)c1 do in these assays?
Cruzain noTriton: inactive; Cruzain Triton: inactive

Results for Cc1ccc(-n2ncc3c(NCCCN4CCOCC4)ncnc32)cc1C ?
Cruzain noTriton: inactive; Cruzain Triton: inactive

How did CC(=O)c1cccc(Nc2ccc3cc(S(=O)(=O)N4CCCC4)ccc3n2)c1 do in these assays?
Cruzain noTriton: 13µM; Cruzain Triton: inactive

How did O=C(CSc1nnc2[nH]c(=O)cc(-c3ccccc3)n12)Nc1cc(C(F)(F)F)ccc1Cl do in these assays?
Cruzain noTriton: inactive; Cruzain Triton: inactive

How did Cc1nn(-c2ccccc2)c2c1N(CC(=O)N1CCN(c3ccc(F)cc3)CC1)C(=O)CS2 do in these assays?
Cruzain noTriton: inactive; Cruzain Triton: inactive

Results for Cc1ccc(-c2nc3n(n2)C(=O)CC(c2ccc(Cl)cc2)S3)cc1 (stereo unspecified) ?
Cruzain noTriton: inactive; Cruzain Triton: inactive

How did NCCSCc1ccccc1Cl do in these assays?
Cruzain noTriton: inactive; Cruzain Triton: inactive

Results for COCc1cc(Sc2ccc(Cl)cc2)nc(-c2ccccc2)n1 ?
Cruzain noTriton: inactive; Cruzain Triton: inactive

What do the screens show for `Cc1cc(C)cc(N2C(=O)CS(=O)(=O)C23C(=O)N(Cc2ccccc2)c2ccccc23)c1` (stereo unspecified)?
Cruzain noTriton: 6.3µM; Cruzain Triton: inactive

How did O=C(Nc1nnc(COc2ccc(Cl)cc2)s1)c1cccs1 do in these assays?
Cruzain noTriton: 25µM; Cruzain Triton: inactive

Screens from PubChem BioAssay.
